In PubChem BioAssay (NCI):
This is part of a sample that, as a whole, favours compounds with a hit. Of some 83,000 tested, about 20% had one in any assay.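 Negative percent growth values reflect cell death: -40 means 40% of the cells present at the start died, and -100 means all died.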 Active and inactive are the calls of the source. Rule for the calls: active = growth percent below 10; inactive = the rest.

Experiments:
Assay in all cases: NCI-60 one-dose screen, 48 h (100 = growth as untreated, 0 = no growth, -100 = all killed)
Conditions in all cases: 10 µM unless noted
DU-145 prostate = system: DU-145 prostate
K-562 leukemia = system: K-562 leukemia
MALME-3M melanoma = system: MALME-3M melanoma
MDA-MB-231 breast = system: MDA-MB-231 breast
RXF 393 renal = system: RXF 393 renal
SF-268 CNS = system: SF-268 CNS
SF-295 CNS = system: SF-295 CNS
SF-539 CNS = system: SF-539 CNS
UACC-257 melanoma = system: UACC-257 melanoma
M14 melanoma = system: M14 melanoma

Measured: growth

[2H]C([2H])([2H])Oc1ccc(F)cc1/C=C/C(=O)/C=C(/C=C/c1cc(F)ccc1OC([2H])([2H])[2H])OB(F)F
inactive: DU-145 prostate 85.1% | K-562 leukemia 47.6% | MALME-3M melanoma 68.7% | MDA-MB-231 breast 98.4% | RXF 393 renal 100% | SF-268 CNS 98.6% | SF-295 CNS 101% | SF-539 CNS 113% | UACC-257 melanoma 78.7% | M14 melanoma 70.1%

O=C(CCCCCNC(=O)c1cc(=O)c(O)co1)Nc1ccccc1
inactive: DU-145 prostate 103% | K-562 leukemia 95.2% | MALME-3M melanoma 102% | MDA-MB-231 breast 101% | RXF 393 renal 109% | SF-268 CNS 91.8% | SF-295 CNS 97.4% | SF-539 CNS 101% | UACC-257 melanoma 93.8% | M14 melanoma 96.3%

O=c1c2c3c(sc2n2c(-c4cc(-c5ccccc5)no4)nnc2n1Cc1ccccc1)CCCC3
inactive: DU-145 prostate 88.5% | K-562 leukemia 64.9% | MALME-3M melanoma 122% | MDA-MB-231 breast 80.5% | RXF 393 renal 77.8% | SF-268 CNS 93.5% | SF-295 CNS 83.4% | SF-539 CNS 114% | UACC-257 melanoma 110% | M14 melanoma 111%

COc1cc(-c2nc3cc(Cl)c(Cl)cc3[nH]2)ccc1OCC(=O)N=Nc1c(O)[nH]c2ccc(Cl)cc12
active: DU-145 prostate 6.51% | K-562 leukemia -11.7% | MALME-3M melanoma -16.4% | MDA-MB-231 breast -43.8% | RXF 393 renal -6.73% | SF-268 CNS -24.5% | SF-295 CNS -18% | SF-539 CNS -36% | UACC-257 melanoma 7.43% | M14 melanoma -35.8%

CN1CCN(CC(=O)Nc2ccc3ncnc(Nc4ccc(Oc5cccc(C(F)(F)F)c5)c(Cl)c4)c3c2)CC1
active: K-562 leukemia -27.3% | MALME-3M melanoma -77.1% | MDA-MB-231 breast -58.1% | RXF 393 renal -78.6% | SF-295 CNS -44.7% | SF-539 CNS -84.5% | UACC-257 melanoma -56.1% | M14 melanoma -86.5%
inactive: DU-145 prostate 23.9% | SF-268 CNS 11.3%

CCOC(=O)/C=C1\S/C(=N\Nc2cc(=O)[nH]c3ccccc23)N(c2ccccc2)C1=O
inactive: DU-145 prostate 109% | K-562 leukemia 98.2% | MALME-3M melanoma 101% | MDA-MB-231 breast 97.8% | RXF 393 renal 103% | SF-268 CNS 104% | SF-295 CNS 103% | SF-539 CNS 96.9% | UACC-257 melanoma 107% | M14 melanoma 101%

CN(C)CCCNC(=O)c1cncnc1Nc1ccc(OCc2cccc(F)c2)c(Cl)c1
inactive: DU-145 prostate 23.4% | RXF 393 renal 20.5% | SF-268 CNS 34.5% | SF-295 CNS 71.9%
active: K-562 leukemia -57.7% | MALME-3M melanoma -11.7% | MDA-MB-231 breast -43.4% | SF-539 CNS -71.2% | UACC-257 melanoma -63.2% | M14 melanoma -71.4%

c1nc2ccc(-c3cc4ccc5[nH]ncc5c4c4c3CCCC4)cc2[nH]1
active: M14 melanoma 7.72%
inactive: DU-145 prostate 62.5% | K-562 leukemia 27.8% | MALME-3M melanoma 28.8% | MDA-MB-231 breast 81.6% | RXF 393 renal 62.6% | SF-268 CNS 71.1% | SF-295 CNS 67.9% | SF-539 CNS 48.7% | UACC-257 melanoma 59.1%

O=C(Cc1ccc(/C=C/C(=O)c2ncc[nH]2)cc1)Nc1cc(C(F)(F)F)cc(C(F)(F)F)c1
inactive: DU-145 prostate 86.2% | K-562 leukemia 18.9% | MALME-3M melanoma 92.1% | MDA-MB-231 breast 92.6% | RXF 393 renal 67.8% | SF-268 CNS 88.2% | SF-295 CNS 93.7% | SF-539 CNS 73.7% | UACC-257 melanoma 100% | M14 melanoma 89.6%

COc1ccc(C[n+]2c3ccccc3n3c4ccc(N)cc4ccc32)c(OC)c1OC
inactive: DU-145 prostate 81% | K-562 leukemia 42% | MALME-3M melanoma 49.6% | MDA-MB-231 breast 75.5% | RXF 393 renal 69.7% | SF-268 CNS 35% | SF-295 CNS 65.6% | SF-539 CNS 52.2% | M14 melanoma 87.5%
active: UACC-257 melanoma 3.35%

COc1ccc(C(=S)N2CCN(c3ccc(Cl)cc3)CC2)cc1
inactive: DU-145 prostate 113% | K-562 leukemia 88% | MALME-3M melanoma 125% | MDA-MB-231 breast 76.7% | RXF 393 renal 126% | SF-268 CNS 100% | SF-295 CNS 117% | SF-539 CNS 102% | UACC-257 melanoma 96.1% | M14 melanoma 99.7%

Cc1c2cccnc2c(C)c2c1c1cc(CO)ccc1n2C
inactive: DU-145 prostate 25.3% | MALME-3M melanoma 16.8% | MDA-MB-231 breast 19.9% | RXF 393 renal 30.2% | SF-268 CNS 28.8% | SF-295 CNS 24.7% | SF-539 CNS 23.2% | M14 melanoma 29.8%
active: K-562 leukemia 9.28% | UACC-257 melanoma -1.38%

C=C(C)[C@@H]1CC[C@]2(C(N)=O)CC[C@]3(C)[C@H](CC[C@@H]4[C@@]5(C)CC[C@H](OCCC#N)C(C)(C)[C@@H]5CC[C@]43C)[C@@H]12
inactive: DU-145 prostate 94.7% | K-562 leukemia 74.3% | MALME-3M melanoma 101% | MDA-MB-231 breast 73.2% | RXF 393 renal 86.8% | SF-268 CNS 74.1% | SF-295 CNS 79.5% | SF-539 CNS 91.6% | UACC-257 melanoma 101% | M14 melanoma 90.2%

CCOC(=O)c1c(C)nc2c(c1N)/C(=C/c1ccc(OC)cc1)C(=O)N2Cc1ccccc1
inactive: DU-145 prostate 60.7% | K-562 leukemia 46.5% | MALME-3M melanoma 64.5% | MDA-MB-231 breast 57.8% | RXF 393 renal 71.4% | SF-268 CNS 62.3% | SF-295 CNS 68.7% | SF-539 CNS 87.5% | UACC-257 melanoma 49.6% | M14 melanoma 71.3%

COc1ccccc1N(C(C)=O)C1=C(Cl)C(=O)c2ccccc2C1=O
inactive: DU-145 prostate 38.1% | MALME-3M melanoma 43.3% | MDA-MB-231 breast 10.5% | SF-268 CNS 30.1% | M14 melanoma 11.7%
active: K-562 leukemia -13.2% | RXF 393 renal -29.1% | SF-295 CNS -36% | SF-539 CNS -30.9% | UACC-257 melanoma -7.02%

NS(=O)(=O)c1ccc(-c2cc(-c3nnc(SCC(=O)Nc4ccc(C(=O)/C=C/c5ccc(Cl)cc5)cc4)n3-c3ccccc3)c3ccccc3n2)cc1
inactive: DU-145 prostate 95.7% | K-562 leukemia 84.4% | MALME-3M melanoma 101% | MDA-MB-231 breast 90.8% | RXF 393 renal 93% | SF-268 CNS 74.8% | SF-295 CNS 101% | SF-539 CNS 92.3% | UACC-257 melanoma 104% | M14 melanoma 97.7%
